Measurements: the supplement of paper PMC6555819

Legend:
Assay in all cases: PBM binding z-score (relative to random genomic background probes); higher = stronger binding; sequences stand for … in GC…GCGATTGACAGCGTAGAATGAAGG
[1] = system: PPARg:RXRa DBDmut IVT, anti-RXR (DBD mutation: RXRa K156A/R161A, NR concentration 270 nM, RXRa partner concentration 90 nM)
Procedure, shortened: (§1)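 The probes on custom Agilent 4×180K protein-binding microarrays were double-stranded, with 34-nt variable regions bearing direct-repeat seeds, single-nucleotide variants, half-site ablations and random human genomic background sequences. Incubation lasted 1 h with ligand-free nuclear receptor dimers in PBS pH 7.4, 2% milk, 0.02% Triton X-100, 1 mM DTT, 0.2 mg/mL BSA and 0.4 mg/ml salmon testes DNA. Antibodies against each partner (one per run) detected bound dimers, and fluorescence scans were regression-normalized. Binding z-scores take the random background probes as reference.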

[2] = system: PPARg:RXRa IVT, anti-PPARg (NR concentration 270 nM, RXRa partner concentration 90 nM)
Procedure, shortened: as §1

[3] = system: PPARg DBDmut:RXRa IVT, anti-PPARg (DBD mutation: PPARg1 K132A/R137A, NR concentration 270 nM, RXRa partner concentration 90 nM)
Procedure, shortened: as §1

[4] = system: PPARg DBDmut IVT, anti-PPARg (DBD mutation: PPARg1 K132A/R137A, NR concentration 270 nM)
Procedure, shortened: as §1

[5] = system: PPARg homodimer (NR concentration 180 nM)
Procedure, shortened: as §1

[6] = system: PXR:RXRa (NR concentration 270 nM, RXRa partner concentration 90 nM)
Procedure, shortened: as §1

[7] = system: PXR homodimer (NR concentration 270 nM)
Procedure, shortened: as §1

[8] = system: RARa:RXR (NR concentration 270 nM, RXRa partner concentration 90 nM)
Procedure, shortened: as §1

[9] = system: RARa homodimer (NR concentration 270 nM)
Procedure, shortened: as §1

[10] = system: RARb:RXRa (NR concentration 270 nM, RXRa partner concentration 90 nM)
Procedure, shortened: as §1

[11] = system: RARb homodimer (NR concentration 270 nM)
Procedure, shortened: as §1

[12] = system: RARg:RXRa (NR concentration 270 nM, RXRa partner concentration 90 nM)
Procedure, shortened: as §1

[13] = system: RARg homodimer (NR concentration 270 nM)
Procedure, shortened: as §1

[14] = system: RXRa DBDmut IVT, anti-RXR (DBD mutation: RXRa K156A/R161A, NR concentration 90 nM)
Procedure, shortened: as §1

[15] = system: RXRa homodimer (NR concentration 180 nM)
Procedure, shortened: as §1

[16] = system: THRa:RXRa (NR concentration 90 nM, RXRa partner concentration 90 nM)
Procedure, shortened: as §1

[17] = system: THRa homodimer (NR concentration 90 nM)
Procedure, shortened: as §1

[18] = system: VDR:RXRa (NR concentration 270 nM, RXRa partner concentration 90 nM)
Procedure, shortened: as §1

[19] = system: VDR homodimer (NR concentration 270 nM)
Procedure, shortened: as §1

Sequence | PBM binding z-score [1] | PBM binding z-score [2] | PBM binding z-score [3] | PBM binding z-score [4] | PBM binding z-score [5] | PBM binding z-score [6] | PBM binding z-score [7] | PBM binding z-score [8] | PBM binding z-score [9] | PBM binding z-score [10] | PBM binding z-score [11] | PBM binding z-score [12] | PBM binding z-score [13] | PBM binding z-score [14] | PBM binding z-score [15] | PBM binding z-score [16] | PBM binding z-score [17] | PBM binding z-score [18] | PBM binding z-score [19]
CGTCCAAGGTCAAAGAGGTCAGTGAATGCCGAGT | 3.99 | 4.53 | 0.213 | -0.987 | 5.13 | 6.71 | 12.7 | 6.05 | 1.8 | 5.48 | 5.66 | 7.1 | 7.62 | 4.35 | 7.47 | 4.48 | 3.36 | 7.77 | 6.32
TCTTGTAGATCAAAGGTTAACAAAGCCGAAGCCT | 2.15 | 4.38 | 1.04 | 0.514 | 1.03 | 2.26 | 0.125 | 3.03 | 1.01 | 2.09 | 1.66 | 1.93 | 1.09 | 0.706 | 3.2 | 1.32 | -0.41 | 2.09 | -0.185
TCTCAGAGGACACGAAAGGTCAGAGCTCGACATC | 1.77 | 1.57 | -0.124 | -0.022 | 3.62 | 4.28 | 0.423 | 4.62 | 1.56 | 4.44 | 4.95 | 5.29 | 6.24 | 1.46 | 4.47 | 3.77 | 0.917 | 3.62 | 0.991
ACTAGCAGGCCAAATTTGGGTCACTCAAACAAAG | 2.87 | 4.17 | 0.302 | 0.302 | 0.993 | 0.803 | -0.346 | 1.72 | -0.199 | 1.54 | 2.36 | 2.39 | 1.39 | 0.0631 | 0.936 | 2.45 | 0.758 | 0.734 | -0.0164
TCTTGTAGATCAGCAGGTTAAGAAAGCTGGCCAA | 1.47 | 0.491 | 0.15 | 0.117 | -0.272 | 0.155 | -0.284 | 0.351 | -0.421 | 0.213 | -0.155 | -0.199 | -0.355 | 0.476 | 0.261 | -0.0256 | -0.621 | 0.357 | -0.371
TTACTAAGGTGAAAGGTCGTTGATGCACGCCTTG | 4.24 | 5.63 | 1.41 | 1.35 | 2.47 | 4.61 | 0.84 | 6.79 | 0.463 | 3.51 | 3.02 | 4.74 | 2.37 | 1.45 | 6.58 | 4 | 2.17 | 3.59 | 1.78
CCTTACGGGTCACTGATAGGTTATAGCATTTGGA | 3.46 | 3.73 | 1.18 | 0.0564 | 2.47 | 3.6 | 0.321 | 4.43 | 1.27 | 4.02 | 3.34 | 5.65 | 4.89 | 1.85 | 5.48 | 2.74 | 0.24 | 3.6 | 1.17
GGAACGAGGGCAAGGTTGATAGCATCTGTCGACG | 3.31 | 3.93 | 0.295 | -0.611 | 0.79 | 0.705 | -0.0103 | 0.822 | 0.206 | 2.52 | 1.67 | 1.67 | 1.88 | 1.72 | 1.32 | 1.45 | 0.156 | 0.638 | 1.39
GTACCAAGGTGAATCGGTCGTTGATGAGTAGGCG | 1.93 | 2.44 | -0.354 | -0.848 | -0.00106 | -0.262 | -0.354 | 0.293 | -0.11 | 1.67 | 1.27 | 1.17 | 1.01 | -0.343 | 0.482 | 1.49 | 0.486 | -0.122 | -0.443
CAAACTAGGTCTCGAAAGGTCAAAGTCGAATGAC | 5.54 | 5.71 | 2.45 | 0.645 | 3.86 | 5.61 | 2.13 | 6.33 | 2.57 | 4.4 | 4.49 | 5.71 | 5.18 | 1.18 | 6.53 | 3.97 | 1.2 | 4.71 | 2.67
TAGCCTAGGTCAGCTCGGGCCAGTATACGCTATA | 1.01 | 1.73 | -1.19 | -1.03 | 0.105 | 1.77 | -0.949 | 1.39 | -0.994 | 3.65 | 2.59 | 3.06 | 4.25 | -0.297 | 1.54 | 4.27 | 0.31 | 0.763 | -0.788
CGGACTAGGTCATTGACAGGACAGTGAATAGTAA | 7.36 | 7.62 | 1.48 | 0.689 | 1.1 | 1.6 | 0.0677 | 2.12 | 0.305 | 3.53 | 2.48 | 4.64 | 4.39 | 2.41 | 2.38 | 2.85 | 0.733 | 2 | 1.23
GCTAGTTGGTCAGTACAAGGTCACACACCGGTCG | 0.892 | 2.35 | -0.0423 | 0.196 | 2.2 | 3.74 | 1.58 | 3.91 | 0.633 | 3.36 | 4.39 | 4.09 | 3.66 | 0.602 | 3.47 | 4.02 | 4 | 3.24 | 2.53
GCGACTGGGGCAAAGCAGGTGACCATAAGGTTGG | 4.22 | 3.65 | -0.66 | -0.849 | 0.17 | -0.318 | -0.7 | 0.805 | -0.538 | 0.913 | 0.982 | 0.256 | 0.536 | -0.884 | 0.188 | 2.88 | -0.094 | -0.478 | -0.886
CCTGCTAGGTCAATGGTAAGCTAAAGCAGCTCGC | 4.33 | 3.43 | -1.49 | -0.489 | 1.05 | 0.564 | -0.596 | 1.5 | -0.463 | 3.79 | 2.43 | 3.52 | 3.82 | 1.66 | 1.96 | 2.03 | 0.52 | 0.595 | -0.274
